Shown are actives, neighbours in structure and some others; about 8.1% of the full set was active somewhere.
MCF10A rereplic = induces DNA re-replication in MCF 10a normal breast cells; Potency, µM (titrated, usually from 46.1 µM), for the others: at the top dose activity, positive = re-replication, most hits filed as activators; AID 624296; 2.9% of 350,000 active; MCF 10A DNA re-replication, Hoechst nuclear intensity, 48 h; further: % of control where 0% means no effect; nearly all actives have a fitted effect of over 50% in size
SW480 rereplic = DNA re-replication induction in SW480 cells; SW480 DNA re-replication, Hoechst DNA content imaging, 48 h; Potency, µM (top dose mostly 46.1 µM), for the others: top-dose re-replication activation, hits mostly activators; 1.8% of 340,000 active; AID 624297; further: % of control where 0% means no effect; nearly all actives have a fitted effect of over 55% in size
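Quantitative HTS format with DMSO vehicle controls; 48 hr drug incubation at 37 C, then 40 min Hoechst staining and scanning imager measurement at 405 nm excitation.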
KB-V1 MDR tox = kills drug-selected multidrug resistant KB-V1 cells; 3.4% of 400,000 active; AID 1347076; KB-V1 MDR cells viability, CellTiter-Glo, 72 h; Potency, µM (series often up to 46.1 µM), most hits filed as cytotoxic; further: on the % scale 0 is the no-effect control and ±100 the full control effect; nearly all actives have a fitted effect of over 60% in size
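Potencies derive from concentration-effect curves fitted to normalized luminescence (CellTiter-Glo) of KB-V1 cells treated for 72 h at 37 degrees C in phenol-red-free DMEM containing 10% FBS.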
ELG1 repair inh = blocks ELG1-dependent DNA repair in HEK293T cells. HEK293T ELG1-luciferase reporter, luminescence, 16 h; DNA damage induced by 5-fluorouridine. Potency, µM (titrated, usually from 46.1 µM), without a hit: at the highest dose activity change, negative = inhibition, hits mostly inhibitors. 2.3% of 330,000 active. AID 504467; further: on the % scale 0 is the no-effect control and ±100 the full control effect; nearly all actives have a fitted effect of over 55% in size
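Step one: seed 2,000 cells per well. Step two: pin-transfer compound or DMSO alongside 5-fluorouridine. Step three: incubate 16 hr, 37 °C, 5% CO2. Step four: add ONE-Glo, wait 30 min, read luminescence.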
KB-3-1 tox = KB-3-1 parental cell cytotoxicity; KB-3-1 viability, CellTiter-Glo ATP luminescence, 72 h; 1.4% of 400,000 active; AID 1347075; Potency, µM (titrated, usually from 46.1 µM), hits mostly cytotoxic; further: on the % scale 0 is the no-effect control and ±100 the full control effect; nearly all actives have a fitted effect of over 60% in size
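Parental KB-3-1 adenocarcinoma cells in phenol-red-free DMEM with 10% FBS were pin-treated with compounds at several concentrations, incubated 72 h at 37 °C, and viability read by CellTiter-Glo luminescence; concentration-effect curves were fitted after normalization.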
* marks the source's active call; other numbers are inactive results; i = inactive; ? = inconclusive; . = no result shown; [ ] = remark or other dose. The call rests on the fitted dose curve; in most records, active means well fitted curve in the direction sought with a large enough effect; inconclusive means small, poorly fitted or top-dose-only effect, or another doubt; inactive means no such curve, though single readings can be large; an effect the other way counts as inactive or inconclusive. Potency means the concentration at half of the fitted maximal effect.

SMILES	MCF10A rereplic	SW480 rereplic	KB-V1 MDR tox	ELG1 repair inh	KB-3-1 tox
CCCCOCCCNC(=O)C[C@@H]1C[C@@]2(C(=O)OC)CC(C)(C)CC=C2N(Cc2cccc3ccccc23)C1=O	.	.	21µM*	.	?
Cc1cc(C2=NNC(=NC3CC3)SC2)c(C)n1-c1ccccc1F	18µM*	?	i	?	?
Cc1ccc(NC(=O)CN(C)C(=O)COC(=O)c2oc3ccccc3c2C)cc1	3%	-28%	i	?	i
CCN(CC)c1ccc(NS(=O)(=O)c2ccc3c(c2)oc(=O)n3C)c(C)c1	-5%	-13%	i	?	i
CCc1nnc(NC(=O)CSc2nccn2-c2cc(C)cc(C)c2)s1	?	?	i	?	18µM*
Cc1ccc(S(=O)(=O)N(C)C)cc1NC(=O)c1cc(S(=O)(=O)N2CCCCC2)ccc1N1CCOCC1	0%	25%	i	10µM*	i
CCc1cc(SC#N)cc(C)c1NC(=O)CCl	16µM*	23µM*	i	?	?
COCc1cc(C)[nH]c(=O)c1C(=O)NC12CC3CC(CC(C3)C1)C2	-25%	-14%[1.84 µM]	i	18µM*	i
CCOc1ccc(Nc2ncnc3c2cnn3C)cc1	0%	-2%	i	?	i
CCC(C)C(=O)OC1CCC=C2C=CC(C)C(CCC3CC(O)CC(=O)O3)C21 (stereo not drawn)	21%	?	18µM*	.	13µM*
O=C(CCC(=O)c1ccc(Oc2ccccc2)cc1)Nc1ccc(Cl)cc1Cl	?	5.8µM*	i	16%	i
COc1cccc(-c2cc(C(=O)NCC3CCCO3)c3cc(Br)cc(C)c3n2)c1 (stereo not drawn)	0%	16%	i	12%	i
COC(=O)c1sc(NC(=O)COc2cccc3ccccc23)nc1C	18µM*	-3%	?	-13%	i
CCOC(=O)CSc1nc(N)cc(=O)[nH]1	2%	-2%	i	-2%	i
CCSc1nnc2c(n1)OC(c1sccc1C)N(C(C)=O)c1ccccc1-2 (stereo not drawn)	.	.	?	.	i
COc1ccc(C(=O)CC2(O)C(=O)N(Cc3cccc(C(F)(F)F)c3)c3ccccc32)cc1 (stereo not drawn)	.	.	15µM*	.	?
CN1CCc2c(sc3c2C(=O)NC(c2ccco2)N3)C1 (stereo not drawn)	6%	0%	i	18%	i
CCc1ccc(-c2nc(SCC(=O)c3c(N)n(C)c(=O)n(C)c3=O)n[nH]2)cc1	0%	?	i	?	i
CCN(CC)S(=O)(=O)c1cccc(C(=O)OCC(=O)c2ccc3c(c2)OCCO3)c1	3%	-17%	13µM*	-8%	i
CCCCC[n+]1ccn(C2=C([O-])c3ccccc3C(=O)/C2=N\S(=O)(=O)c2ccccc2)c1	19%	11µM*	i	?	?
COc1ccc(-c2sc3ccccc3c2/C=C/c2ccc(N)cc2)cc1	?	-3%	i	?	i
CCOc1ccc(NS(=O)(=O)c2ccc(C(=O)N(C)C)s2)cc1	.	.	i	.	i
O=C(NN=Cc1ccc(Cl)cc1Cl)C1CC1	5%	-5%	15µM*	.	i
Cc1oc(-c2ccccc2Cl)nc1CSCC(=O)NC1CC1	?	-1%	13µM*	23%	i
C[C@@H]1CN([C@@H](C)CO)C(=O)CCCn2nncc2CO[C@@H]1CN(C)S(=O)(=O)c1ccc(Cl)cc1	.	.	?	.	i
SMILES	MCF10A rereplic	SW480 rereplic	KB-V1 MDR tox	ELG1 repair inh	KB-3-1 tox
CCOC(=O)CNC(=O)N1CCc2ccc(NC(=O)c3ccccc3Cl)cc2C1	7.3µM*	-21%	?	7%	i
C#CCN(C[C@H]1[C@H](OC(=O)NCc2ccc(OC)c(OC)c2)[C@H](OC(=O)NCc2ccc(OC)c(OC)c2)C[C@H]2C(=O)N(c3ccccc3)C(=O)[C@@H]12)S(=O)(=O)c1ccc(C)cc1	.	.	i	.	i
CCN1CCN(Cc2ccc(NC(=O)c3cc(NC(=O)c4cc(C)on4)cc(OC)c3)cc2C(F)(F)F)CC1	13%	?	?	-36%	?
OCCCCNCc1ccc(OCc2ccc(Cl)cc2Cl)cc1	10%	3%	i	12%	i
CN(C)c1ccc(/C=C\C=C/c2ccnc3ccccc23)cc1	.	.	i	.	0.92µM*
Cc1ccc(NC(=O)c2ccc(-c3nn(C)c(=O)c4ccccc34)cc2)cc1	4%	-1%	21µM*	?	i
Cc1ccc(CN2CC(C(=O)Nc3cc(C)ccn3)CC2=O)cc1 (stereo not drawn)	16%	29µM*	?	?	i
CNc1ccc(Br)cc(C(=O)/C=C/c2cccc(OC)c2OC)c1=O	1%	-19%	i	?	i
Cc1cc(NC(=O)CSc2nc(-c3cccs3)nc3ccccc23)no1	15µM*	5.8µM*	?	3%	5.8µM*
CCn1c(NC(=O)C(C)C)c2ccccc2nc1=O	-1%	-14%	i	-2%	i
COc1ccc(-c2csc3nc(C)nc(N4CCN(c5ccc(C(C)=O)cc5)CC4)c23)cc1OC	14%	0%	i	13µM*	i
COc1cccc(N2CC(O)Cn3c2nc2c3c(=O)n(CCCc3ccccc3)c(=O)n2C)c1 (stereo not drawn)	1%	-8%	?	23µM*	i
COc1ccc(NC(=O)CC(C)C)c([N+](=O)[O-])c1	2%	-6%	i	8%	i
CCC(C)Cn1cnc2c(SCc3ccccc3F)nc(N)nc21 (stereo not drawn)	18µM*	?	i	.	i
Cc1ccc(C(=O)N/C(=C/c2ccc(-c3cc(C(F)(F)F)ccc3Cl)o2)C(=O)NCc2cccnc2)cc1	8%	1%	9.2µM*	-14%	?
Cc1nc([N+](=O)[O-])c(Sc2nc3ccccc3n2C)n1Cc1ccccc1	15µM*	?	i	?	i
CCN(c1ccccc1)S(=O)(=O)c1cc(C(=O)Nc2ccc(F)c(F)c2)ccc1F	13µM*	?	i	21µM*	i
CCCC(C)NC(=O)CSc1nc(-c2ccccc2)cn1N (stereo not drawn)	9%	-2%	?	?	i
CCC(C)NC(=O)CNS(=O)(=O)c1ccc(C)cc1 (stereo not drawn)	1%	-3%	i	4%	i
CCc1ccc(NC(=O)Cn2c(=O)oc3cc(S(=O)(=O)N4CCOCC4)ccc32)cc1	-2%	-3%	i	?	i
C/C(=N\NC(=O)c1c(Cl)c(C)nn1C)c1ccc(NC(=O)c2ccncc2)cc1	3%	0%	i	?	i
COc1ccc(-n2c(-c3ccc(Br)cc3)c[n+]3c2CCCCC3)cc1	20%	1%	i	5.2µM*	3.7µM*
O=C(Cn1nc(CNc2ccc(Br)cc2)[n+]2c1CCCCC2)c1ccc([N+](=O)[O-])cc1	7%	-7%	i	-1%	13µM*
